Inconclusive results are not listed. The source made the active and inactive calls. Unless noted, calls follow the shape of the dose curve; as a rule, active = well fitted curve in the direction sought with a large enough effect; inconclusive = small, poorly fitted or top-dose-only effect, or another doubt; inactive = no such curve, though single readings can be large; an effect the other way counts as inactive or inconclusive.
Legend:
[1] = target: Glucocorticoid receptor (Homo sapiens) (UniProt P04150); test: qHTS assay for small molecule agonists of glucocorticoid receptor signaling (AID 588532; active = well fitted curve in the direction sought with a large enough effect in the signal ratio, with a control signal flat; the % refers to the signal ratio;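 also: 100% = dexamethasone at 0.1 µM and 0% = DMSO only wells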); settings: HeLa MMTV-bla, beta-lactamase ratio, agonist, 18 h; stronger effect = higher value; percent of dexamethasone control, DMSO zero
Chain of Glucocorticoid receptor (Homo sapiens) (P04150 whole entry, looked up): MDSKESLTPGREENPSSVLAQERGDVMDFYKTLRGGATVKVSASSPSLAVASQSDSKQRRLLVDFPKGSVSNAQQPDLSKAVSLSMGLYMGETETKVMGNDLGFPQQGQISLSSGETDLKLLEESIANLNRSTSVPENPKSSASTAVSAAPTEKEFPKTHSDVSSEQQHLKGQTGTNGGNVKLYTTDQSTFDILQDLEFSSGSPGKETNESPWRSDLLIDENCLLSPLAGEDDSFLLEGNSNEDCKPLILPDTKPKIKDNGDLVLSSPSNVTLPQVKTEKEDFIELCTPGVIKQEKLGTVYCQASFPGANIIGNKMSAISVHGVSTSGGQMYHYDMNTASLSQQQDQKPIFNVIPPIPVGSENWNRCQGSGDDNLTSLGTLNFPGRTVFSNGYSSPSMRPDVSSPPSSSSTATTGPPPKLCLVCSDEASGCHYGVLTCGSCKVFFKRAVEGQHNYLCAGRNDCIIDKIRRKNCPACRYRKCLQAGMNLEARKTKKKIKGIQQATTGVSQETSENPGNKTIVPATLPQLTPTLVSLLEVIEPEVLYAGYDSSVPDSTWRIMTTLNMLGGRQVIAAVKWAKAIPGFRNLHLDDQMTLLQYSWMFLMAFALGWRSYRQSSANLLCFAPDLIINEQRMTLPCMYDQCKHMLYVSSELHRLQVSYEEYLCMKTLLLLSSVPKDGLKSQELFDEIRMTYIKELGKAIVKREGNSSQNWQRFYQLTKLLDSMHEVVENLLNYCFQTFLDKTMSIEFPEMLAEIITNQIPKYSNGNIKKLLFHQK
In short: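 MMTV-bla HeLa, beta-lactamase reporter; medium with 1% charcoal/dextran-stripped FBS; cpds up to 92 uM, 18 h, 37 C; CCF4 readout 460/530 nm; Hill fit → EC50, efficacy vs 0.1 uM dexamethasone = 100%.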

[2] = qHTS assay for small molecule antagonists of peroxisome proliferator-activated receptor delta signaling (AID 588535); settings: HEK293T PPARd-UAS-bla, beta-lactamase FRET ratio, 18 h; 460 nm channel;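 also: cells co-treated with a PPAR-delta agonist as stimulator during compound exposure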
In short: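 Reporter: UAS-bla under PPAR-delta response element, HEK293T host. Medium: 2% charcoal/dextran FBS. Dosing: titration, 18 hrs, 37 C. Detection: CCF4, 2 hrs RT, 405 ex/460 and 530 em.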

[3] = target: Peroxisome proliferator-activated receptor gamma (Homo sapiens) (UniProt P37231); test: qHTS assay for small molecule antagonists of peroxisome proliferator-activated receptor gamma signaling (AID 588537; active = well fitted inhibition curve with a large enough effect in the signal ratio, with a control signal flat, not every such curve was filed as active; the % refers to the signal ratio;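 also: reporter cells co-stimulated with 50 nM rosiglitazone agonist during compound treatment; % of control where 0% means no effect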); settings: HEK293 PPARg-UAS-bla, beta-lactamase ratio, antagonist mode; series mostly up to 76.8 µM
Chain of Peroxisome proliferator-activated receptor gamma (Homo sapiens) (P37231 whole entry, looked up): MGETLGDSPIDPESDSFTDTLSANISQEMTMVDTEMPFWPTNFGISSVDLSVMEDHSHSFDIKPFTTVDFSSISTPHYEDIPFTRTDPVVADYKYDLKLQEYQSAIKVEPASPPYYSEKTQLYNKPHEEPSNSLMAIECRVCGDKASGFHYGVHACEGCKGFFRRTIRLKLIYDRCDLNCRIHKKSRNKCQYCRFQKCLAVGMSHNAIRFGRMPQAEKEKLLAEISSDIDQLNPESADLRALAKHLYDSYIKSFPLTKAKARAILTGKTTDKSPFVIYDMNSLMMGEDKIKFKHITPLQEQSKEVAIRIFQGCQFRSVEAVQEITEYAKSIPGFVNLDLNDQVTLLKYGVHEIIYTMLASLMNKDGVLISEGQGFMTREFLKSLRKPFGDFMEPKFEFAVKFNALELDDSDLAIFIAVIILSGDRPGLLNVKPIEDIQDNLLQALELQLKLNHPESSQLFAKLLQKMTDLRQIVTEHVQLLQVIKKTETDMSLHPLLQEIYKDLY
In short: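 We seeded GeneBLAzer HEK293 reporter cells at 3000 per well, allowed 6-6.5 h attachment at 37 C, then co-treated with test compound titrations and 50 nM rosiglitazone overnight (16 h). Inhibition was quantified from 460/530 nm emission ratios.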

[4] = target: Vitamin D3 receptor (Homo sapiens) (UniProt P11473); test: qHTS assay for small molecule antagonists of vitamin D receptor signaling (AID 588541; calls by dose curve;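 also: receptor activated by calcitriol during compound treatment; % is scaled to controls: 0 for no effect and ±100 for the full control effect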); settings: HEK293T VDR-UAS-bla, beta-lactamase ratio, antagonist mode; series mostly up to 76.7 µM
Chain of Vitamin D3 receptor (Homo sapiens) (P11473 whole entry, looked up): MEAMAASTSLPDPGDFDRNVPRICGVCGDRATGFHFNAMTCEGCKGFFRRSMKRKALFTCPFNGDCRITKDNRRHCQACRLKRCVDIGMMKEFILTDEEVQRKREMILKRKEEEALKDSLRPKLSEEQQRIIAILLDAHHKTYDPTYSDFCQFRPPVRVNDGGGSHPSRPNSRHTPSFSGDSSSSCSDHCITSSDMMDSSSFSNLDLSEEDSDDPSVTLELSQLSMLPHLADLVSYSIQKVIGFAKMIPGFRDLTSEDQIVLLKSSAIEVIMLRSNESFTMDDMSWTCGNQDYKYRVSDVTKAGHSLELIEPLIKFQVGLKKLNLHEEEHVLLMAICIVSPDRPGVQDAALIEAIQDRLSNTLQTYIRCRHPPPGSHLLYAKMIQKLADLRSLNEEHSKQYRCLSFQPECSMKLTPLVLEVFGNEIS
In short: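 VDR-UAS-bla HEK293T cells (2000/well, 2% charcoal-stripped FBS) were treated with titrated compounds plus 1-alpha,25-dihydroxyvitamin D3 (50 nM or 3 nM final) for 16 h at 37 C. CCF4 beta-lactamase fluorescence was read; Hill fits gave IC50.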

[5] = target: Thyroid hormone receptor beta (Homo sapiens) (UniProt P10828); test: qHTS assay for small molecule agonists of thyroid hormone receptor beta signaling (AID 588545; calls by dose curve); settings: TR-UAS-bla GripTite HEK 293, beta-lactamase ratio, agonist mode, 18 h; series mostly up to 76.7 µM
Chain of Thyroid hormone receptor beta (Homo sapiens) (P10828 whole entry, looked up): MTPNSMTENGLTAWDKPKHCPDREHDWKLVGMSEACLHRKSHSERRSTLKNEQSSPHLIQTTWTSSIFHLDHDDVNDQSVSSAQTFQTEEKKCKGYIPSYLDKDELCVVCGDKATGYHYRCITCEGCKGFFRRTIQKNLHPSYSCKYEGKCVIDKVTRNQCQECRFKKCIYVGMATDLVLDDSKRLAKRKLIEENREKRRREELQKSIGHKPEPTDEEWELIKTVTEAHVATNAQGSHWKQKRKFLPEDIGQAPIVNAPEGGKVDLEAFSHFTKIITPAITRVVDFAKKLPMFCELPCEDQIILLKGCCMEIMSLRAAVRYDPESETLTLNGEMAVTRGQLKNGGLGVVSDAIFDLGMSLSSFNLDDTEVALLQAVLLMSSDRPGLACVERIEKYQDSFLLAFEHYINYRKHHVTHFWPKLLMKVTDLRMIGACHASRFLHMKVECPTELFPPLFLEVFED
In short: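 Cells (2500/well) were seeded, incubated 4 hrs at 37 C, dosed with a compound series, incubated 18 hrs, loaded with CCF4 dye for 2 hrs at RT, then read for fluorescence. Data were scaled between DMSO (0%) and 10 nM T3 (100%).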

[6] = qHTS assay for small molecule antagonists of retinoid X receptor alpha signaling (AID 588546; active = well fitted inhibition curve with a large enough effect in the signal ratio, with a control signal flat, not every such curve was filed as active; the % refers to the signal ratio; also: potency is read from the fitted curve at half-maximal effect;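 as to max response: cells stimulated with 9-cis-retinoic acid as agonist; % is scaled to controls: 0 for no effect and ±100 for the full control effect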); settings: HEK293T RXRa-UAS-bla, beta-lactamase ratio, antagonist mode; measured here: W530 green channel, cytotoxicity proxy
In short: (§1)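 Beta-lactamase reporter inhibition, read as CCF4 fluorescence ratio (ex 405, em 460/530 nm) after 2 h at RT. HEK293T UAS-bla cells, 2500/well, were stimulated with 9-cis-RA at 500 or 100 nM final alongside test compound for 18 h at 37 C.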

[7] = target: Retinoic acid receptor RXR-alpha (Homo sapiens) (UniProt P19793); test: as above; settings: HEK293T RXRa-UAS-bla, beta-lactamase ratio, antagonist mode
Chain of Retinoic acid receptor RXR-alpha (Homo sapiens) (P19793 whole entry, looked up): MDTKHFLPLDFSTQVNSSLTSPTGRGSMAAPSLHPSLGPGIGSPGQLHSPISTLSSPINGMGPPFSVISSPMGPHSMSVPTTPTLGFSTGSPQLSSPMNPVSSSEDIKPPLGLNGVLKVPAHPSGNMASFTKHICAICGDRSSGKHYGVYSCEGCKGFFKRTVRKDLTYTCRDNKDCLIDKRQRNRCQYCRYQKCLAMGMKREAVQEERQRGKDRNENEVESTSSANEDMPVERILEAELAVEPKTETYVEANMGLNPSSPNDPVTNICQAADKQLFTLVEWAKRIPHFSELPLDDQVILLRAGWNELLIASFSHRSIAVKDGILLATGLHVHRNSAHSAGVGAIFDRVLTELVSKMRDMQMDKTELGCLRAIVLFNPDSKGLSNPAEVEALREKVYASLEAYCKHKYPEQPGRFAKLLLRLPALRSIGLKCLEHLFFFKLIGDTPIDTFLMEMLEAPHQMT
In short: as §1

[8] = qHTS assay for small molecule activators of the p53 signaling pathway (AID 651743; active = well fitted activation curve with a large enough effect in the signal ratio, not every such curve was filed as active; the % refers to the signal ratio; also: % of control where 0% means no effect); settings: HCT-116 p53RE-bla, beta-lactamase FRET ratio, 16 h; activation: stronger effect = higher value
In short: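 Cell-based beta-lactamase reporter (p53 response elements, HCT-116 background). After a 5-hour preincubation, cells received compound for 16 hours at 37 C; substrate development ran 2 hours at room temperature.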

[9] = qHTS assay for environmental chemicals that activate the Aryl hydrocarbon Receptor (AhR) signaling pathway (AID 651777); settings: 1A2-DRE human hepatoma cells, luciferase, 24 h; activation: stronger effect = higher value; also: % of control where 0% means no effect; nearly all actives have a fitted effect of over 15% in size
In short: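 Concentration–response screening used 1,200 1A2-DRE cells per well, 24 hr compound exposure (37 C, 5% CO2), and One-Glo luminescence as the AhR-driven CYP1A2 reporter signal.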

[10] = target: Peroxisome proliferator-activated receptor alpha (Homo sapiens) (UniProt Q07869); test: qHTS assay for small molecule agonists of the peroxisome proliferator-activated receptor alpha (PPARalpha) signaling pathway (AID 651778); settings: PathHunter PPARalpha complementation, chemiluminescence, 6 h; max response: stronger effect = higher value; also: % of control where 0% means no effect
Chain of Peroxisome proliferator-activated receptor alpha (Homo sapiens) (Q07869 whole entry, looked up): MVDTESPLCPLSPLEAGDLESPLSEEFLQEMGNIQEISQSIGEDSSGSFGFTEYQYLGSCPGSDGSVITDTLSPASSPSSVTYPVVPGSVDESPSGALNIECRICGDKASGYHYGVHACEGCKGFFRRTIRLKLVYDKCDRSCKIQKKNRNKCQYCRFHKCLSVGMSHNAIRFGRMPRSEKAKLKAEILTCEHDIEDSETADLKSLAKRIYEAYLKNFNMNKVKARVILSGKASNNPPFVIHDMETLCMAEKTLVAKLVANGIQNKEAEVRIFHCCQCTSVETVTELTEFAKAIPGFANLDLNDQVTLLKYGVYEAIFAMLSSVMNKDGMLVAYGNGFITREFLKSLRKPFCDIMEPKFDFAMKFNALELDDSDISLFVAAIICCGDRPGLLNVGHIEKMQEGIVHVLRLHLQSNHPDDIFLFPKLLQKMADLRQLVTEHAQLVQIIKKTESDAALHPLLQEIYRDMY
In short: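 Cells plated at 2,000/well and held overnight at 37 C, 5% CO2, then compound added by pin tool for 6 hr; after PathHunter detection reagent and 60 min at room temperature, chemiluminescence from enzyme complementation was read.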

[11] = qHTS assay for small molecule agonists of the antioxidant response element (ARE) signaling pathway measured by Nrf2-dependant transcriptional activity (AID 720636; active = well fitted curve in the direction sought with a large enough effect in the repeat runs; an effect the other way counts as inactive or inconclusive;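 also: HepG2 cells with an ARE-driven luciferase reporter; % of control where 0% means no effect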); settings: ARE-luc HepG2, Nrf2 luciferase reporter, 16 h; series mostly up to 92.4 µM
In short: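 Attachment 6 hr at 37 C, then compound versus DMSO vehicle for 16 hr in ARE-luc HepG2 cells (1% dialyzed FBS); luminescence recorded 30 min after ONE-Glo addition at room temperature.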

[12] = qHTS assay for cell viability of HEK293 cells (AID 743288); settings: ATP luminescence (CellTiter-Glo), 18 h; max response: stronger effect = lower value; also: % is scaled to controls: 0 for no effect and ±100 for the full control effect; nearly all actives have a fitted effect of over 50% in size
In short: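 Parental HEK293 cells, 2,000 per well, preincubated at least 5 h at 37 C, then exposed to compounds in DMSO for 18 h at 37 C. Viability by CellTiter-Glo ATP luminescence after 30 min at room temperature.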

[13] = qHTS assay for cell viability of the p53RE-bla HCT-116 cell line (AID 743292); settings: p53RE-bla HCT-116 viability, ATP luminescence, 16 h; series mostly up to 95 µM; also: % is scaled to controls: 0 for no effect and ±100 for the full control effect; nearly all actives have a fitted effect of over 55% in size
In short: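 Compound-exposed HCT-116 (p53RE-bla) cells, 4,000 per well, were kept 16 h at 37 C following a 5 h preincubation. Cell number was estimated from total ATP by CellTiter-Glo luminescence read after 30 min at room temperature.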

[14] = target: Nuclear receptor subfamily 1 group I member 2 (Rattus norvegicus) (UniProt Q9R1A7); test: qHTS assay for small molecule activators of the rat pregnane X receptor (rPXR) signaling pathway (AID 651751; call rule not given here; also: 0% is about no effect); settings: rPXR reporter cells, luciferase (One-Glo), 24 h
Chain of Nuclear receptor subfamily 1 group I member 2 (Rattus norvegicus) (Q9R1A7 whole entry, looked up): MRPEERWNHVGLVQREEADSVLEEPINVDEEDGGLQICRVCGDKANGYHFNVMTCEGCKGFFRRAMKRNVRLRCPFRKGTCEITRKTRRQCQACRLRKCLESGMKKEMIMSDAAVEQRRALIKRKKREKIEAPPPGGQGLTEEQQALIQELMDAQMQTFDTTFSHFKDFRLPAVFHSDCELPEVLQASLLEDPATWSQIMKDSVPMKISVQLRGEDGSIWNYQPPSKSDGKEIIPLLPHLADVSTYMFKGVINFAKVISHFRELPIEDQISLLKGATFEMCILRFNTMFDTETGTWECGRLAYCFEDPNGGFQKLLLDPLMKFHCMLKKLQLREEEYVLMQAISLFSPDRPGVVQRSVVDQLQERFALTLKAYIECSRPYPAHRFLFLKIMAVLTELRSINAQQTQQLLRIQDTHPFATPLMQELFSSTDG

[15] = qHTS assay for small molecule activators of the human pregnane X receptor (PXR) signaling pathway (AID 720659; call rule not given here; also: 0% is about no effect); settings: DPX-2 HepG2 CYP3A4-luciferase, 24 h; series mostly up to 92.3 µM
[16] = target: Vitamin D3 receptor (Homo sapiens) (UniProt P11473); test: qHTS assay for small molecule agonists of vitamin D receptor signaling (AID 588543; calls by dose curve;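 also: 0% = DMSO basal and 100% = reference agonist control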); settings: HEK293T VDR-UAS-bla, beta-lactamase ratio, 16 h; series mostly up to 76.8 µM
In short: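 VDR-UAS-bla HEK293T cells, 2000/well, 2% charcoal-stripped FBS; compound titration 16 h at 37 C; CCF4 beta-lactamase ratio read. Normalized to 50 nM 1-alpha,25-dihydroxyvitamin D3 (100%) and DMSO; Hill fit gives EC50, efficacy.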

[17] = target: Peroxisome proliferator-activated receptor gamma (Homo sapiens) (UniProt P37231); test: qHTS assay for small molecule agonists of peroxisome proliferator-activated receptor gamma signaling (AID 588536; active = well fitted curve in the direction sought with a large enough effect in the signal ratio, with a control signal flat, not every such curve was filed as active; the % refers to the signal ratio;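 also: 0% = DMSO basal wells and 100% = rosiglitazone at 2 µM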); settings: HEK293 PPARg-UAS-bla, beta-lactamase ratio, 16 h, percent of rosiglitazone response, DMSO as zero; series mostly up to 76.7 µM
In short: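 GeneBLAzer PPAR-gamma-UAS-bla HEK293 cells in 1% charcoal/dextran-treated FBS medium were treated 16 h at 37 C with compounds. Beta-lactamase activity was read by CCF4 ratio (460/530 nm). Response was normalized to 2 uM rosiglitazone (100%) and DMSO, then Hill-fitted for EC50 and efficacy.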

[18] = qHTS assay for small molecule agonists of retinoid X receptor alpha signaling (AID 588544; calls by dose curve;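 as to activation: 0% = DMSO basal wells and 100% = reference agonist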); settings: HEK293T RXRa-UAS-bla, beta-lactamase reporter, 18 h; 530 nm emission
[19] = target: Retinoic acid receptor RXR-alpha (Homo sapiens) (UniProt P19793); test: as above; settings: HEK293T RXRa-UAS-bla, beta-lactamase reporter, 18 h; series mostly up to 76.7 µM
[20] = qHTS assay for small molecule agonists of the antioxidant response element (ARE) signaling pathway measured by Nrf2-dependant transcriptional activity - cell viability counter screen (AID 720653; active = well fitted curve in the direction sought with a large enough effect in the repeat runs; an effect the other way counts as inactive or inconclusive; also: % is scaled to controls: 0 for no effect and ±100 for the full control effect); settings: ARE-bla HepG2 viability, CellTiter-Glo ATP luminescence, 16 h; max response: stronger effect = lower value
In short: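 ARE-bla HepG2 cells (2,000/well) rested 5 hrs at 37C/5% CO2, then exposed to compounds in DMSO for 16 hrs. Viability was read in the same wells as intracellular ATP by luminescence, 30 min at room temperature after reagent addition.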

CCCCCCCCCCCC[N+](C)(C)C
inactive: activation [1] -4.8% | Potency [3] | Potency [4] | Potency [5] | activation [8] 12.8% | activation [9] 9.5% | max response [10] -0.842% | Potency [11] | max response [12] -25.6% | Potency [13] | max response [14] -11.2% | outcome [15]
active: Potency [7] 17.8 µM
-26.8%: max response [2]
5.9%: max response [6]

CCCCCCCCCCCCCCC
inactive: activation [1] -6.59% | Potency [4] | outcome [16] | Potency [5] | max response [7] -6.6% | max response [10] -1.61% | Potency [11] | max response [12] -6.32% | Potency [13] | max response [14] -4.43% | outcome [15]
-8.06%: max response [6]
-0.185%: max response [2]

CCCCCCCC/C=C\CCCCCCCC(=O)OC
-13.4%: max response [18]
-9.12%: max response [6]
-11.5%: max response [2]
inactive: activation [1] -1.79% | outcome [17] | Potency [3] | Potency [4] | outcome [16] | Potency [19] | Potency [5] | activation [8] 1.64% | activation [9] -0.866% | max response [10] 4.75% | Potency [11] | max response [20] -4.89% | max response [12] -6.3% | Potency [13] | max response [14] 0.29% | outcome [15]

COc1cc(Cl)c(OC)cc1N
-3.24%: max response [18]
inactive: activation [1] -0.0557% | outcome [17] | Potency [3] | Potency [4] | outcome [16] | Potency [19] | max response [7] -0.61% | max response [10] -0.316% | Potency [11] | max response [20] 1.98% | max response [12] -8.15% | Potency [13] | max response [14] 6.4%
-0.344%: max response [2]
1.78%: max response [6]

Cc1ccc2c(c1)C(=O)OC2=O
33.6%: max response [2]
-9.63%: max response [6]
inactive: activation [1] -1.62% | outcome [17] | Potency [3] | Potency [4] | outcome [16] | Potency [19] | activation [9] 2.38% | max response [10] -2.31% | Potency [11] | max response [12] -7.63% | Potency [13] | max response [14] 0.0212% | outcome [15]
-13.4%: max response [18]

O=C=NC1CCC(CC2CCC(N=C=O)CC2)CC1 (stereo not drawn)
-11%: max response [18]
-7.15%: max response [6]
20.7%: max response [2]
inactive: activation [1] -3.36% | Potency [3] | Potency [4] | outcome [16] | Potency [19] | Potency [5] | max response [7] -13.6% | activation [8] -0.886% | activation [9] 0.629% | max response [10] -2.73% | Potency [11] | max response [20] -1.04% | max response [12] -9.19% | Potency [13] | max response [14] -1.91% | outcome [15]

Source: PubChem BioAssay (NCATS)
